# Source: ChEMBL document CHEMBL1961873, “Compounds: GSK PKIS; Assays: Nanosyn kinase panel” (2012)
# Tested on: Proto-oncogene tyrosine-protein kinase receptor Ret (Homo sapiens), P07949 [V804L]
# Conditions: at 1 µM
# Chain of Proto-oncogene tyrosine-protein kinase receptor Ret (Homo sapiens), P07949 [V804L] (P07949 whole entry V804L): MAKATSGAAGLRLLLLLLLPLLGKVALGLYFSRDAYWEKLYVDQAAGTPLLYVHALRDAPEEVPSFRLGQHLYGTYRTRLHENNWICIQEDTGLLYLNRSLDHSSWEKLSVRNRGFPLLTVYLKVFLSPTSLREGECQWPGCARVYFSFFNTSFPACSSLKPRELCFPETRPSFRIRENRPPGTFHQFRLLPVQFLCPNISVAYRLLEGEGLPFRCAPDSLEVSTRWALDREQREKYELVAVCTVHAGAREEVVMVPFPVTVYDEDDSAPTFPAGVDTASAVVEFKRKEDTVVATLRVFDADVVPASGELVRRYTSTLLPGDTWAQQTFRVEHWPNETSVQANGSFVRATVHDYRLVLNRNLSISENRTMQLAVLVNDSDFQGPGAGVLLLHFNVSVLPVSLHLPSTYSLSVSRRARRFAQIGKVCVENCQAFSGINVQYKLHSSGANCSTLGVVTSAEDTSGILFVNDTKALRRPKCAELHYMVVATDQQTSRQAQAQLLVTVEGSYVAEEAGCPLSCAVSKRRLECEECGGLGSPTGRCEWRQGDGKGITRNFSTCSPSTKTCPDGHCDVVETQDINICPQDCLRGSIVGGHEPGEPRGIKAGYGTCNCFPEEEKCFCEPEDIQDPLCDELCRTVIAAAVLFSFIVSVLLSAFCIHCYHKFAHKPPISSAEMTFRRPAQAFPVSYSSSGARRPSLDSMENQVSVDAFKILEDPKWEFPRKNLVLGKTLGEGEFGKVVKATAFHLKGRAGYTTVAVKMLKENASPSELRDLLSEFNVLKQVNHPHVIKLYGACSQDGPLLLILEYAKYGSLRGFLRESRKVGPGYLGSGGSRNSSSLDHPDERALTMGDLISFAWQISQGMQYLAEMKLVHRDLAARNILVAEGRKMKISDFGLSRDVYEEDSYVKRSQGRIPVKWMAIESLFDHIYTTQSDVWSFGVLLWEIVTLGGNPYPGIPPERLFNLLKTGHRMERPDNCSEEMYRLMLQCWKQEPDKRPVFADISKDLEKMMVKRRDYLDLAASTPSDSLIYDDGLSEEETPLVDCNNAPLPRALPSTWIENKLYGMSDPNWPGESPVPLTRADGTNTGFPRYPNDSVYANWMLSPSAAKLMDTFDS
row,Compound,inhibition
1,[O-][S+]1CCN(Cc2ccc(-c3ccc4ncnc(Nc5ccc(OCc6ccccc6)c(Cl)c5)c4c3)o2)CC1,3.13%
2,C[C@@H](Oc1cc(-n2cnc3ccc(OC[C@@H](O)CO)cc32)sc1C(N)=O)c1ccccc1Cl,5.35%
3,OCc1ccc(-c2nc(-c3ccccn3)c(-c3ccc4c(c3)OCO4)[nH]2)cc1,1.05%
4,NS(=O)(=O)c1ccc(Nc2cc(-c3cccc(O)c3)n[nH]2)cc1,21.3%
5,Nc1ccc(C#Cc2cncnc2Nc2ccc(OCc3cccc(F)c3)c(Cl)c2)cc1,3.18%
6,Cc1ccc(Nc2ccnc(Nc3cccc(C(N)=O)c3)n2)cc1O,49.7%
7,CCCN1CCCC(c2ccc(Nc3nc(Nc4cc(F)ccc4C(N)=O)c4cc[nH]c4n3)c(OC)c2)C1 (stereo not drawn),41.6%
8,N#Cc1cccc(Nc2nccc(-c3cnn4ncccc34)n2)c1,43.8%
9,COc1cc(Nc2nccc(-c3cnn4ncccc34)n2)cc(OC)c1,33.5%
10,CS(=O)(=O)CCNCc1nc(-c2ccc3ncnc(Nc4ccc(OCc5cccc(C(F)(F)F)c5)cc4)c3c2)cs1,5.13%
11,Cc1ccc(O)cc1Nc1ccnc2ccc(S(C)(=O)=O)cc12,26.6%
12,Cc1nc(-c2ccccc2)n2nc(NCCCN3CCOCC3)ncc12,7.97%
13,COc1cccc(-n2ncc3c(N/N=C/c4ccc(S(C)(=O)=O)cc4)ncnc32)c1,8.24%
14,NC(=O)c1sc(-n2cnc3ccccc32)cc1OCc1ccccc1Br,5.79%
15,CS(=O)(=O)Nc1cccc(-c2ccc3c(NC(=O)C4CC4)n[nH]c3c2)c1,-1.31%
16,COc1cccc(-n2ncc3c(N/N=C/c4ccc(C)cc4)ncnc32)c1,10.2%
17,NS(=O)(=O)c1cccc(Nc2cc(-c3ccc(F)cc3)n[nH]2)c1,25.3%

row,Compound,inhibition
1,COC(=O)c1ccc2c(c1)C(=Cc1cc(Br)c(O)c(Br)c1)C(=O)N2,39.8%
2,CCS(=O)(=O)c1ccc(OC)c(Nc2nccc(N(C)c3ccc4c(C)n[nH]c4c3)n2)c1,8.57%
3,O=S(=O)(CCOCc1ccc(-c2ccc3ncnc(Nc4ccc(OCc5cccc(F)c5)c(Cl)c4)c3c2)o1)c1ccccc1,10.1%
4,Cc1cc(-c2ccccn2)cc(C)c1/C=C/c1cncc(-c2nn[nH]n2)c1,5.09%
5,CN(C)C(=O)O[C@@H]1CN[C@@H](C#Cc2cc3ncnc(Nc4ccc(OCc5cccc(F)c5)c(Cl)c4)c3s2)C1,-0.74%
6,Oc1cccc(-c2nc(-c3ccccc3)[nH]c2-c2ccncc2)c1,7.21%
7,CN1CCN(C(=O)c2ccc(NC(=O)Nc3ccc(N(C)c4ccnc(Nc5ccc(CS(C)(=O)=O)cc5)n4)cc3)cc2)CC1,67.1%
8,COc1cc(/C=N/Nc2ncnc3c2cnn3C(C)C)ccc1O,53.9%
9,FC(F)(F)c1ccc(-c2nn3ncccc3c2-c2ccnc(Nc3ccc4c(c3)OCCO4)n2)cc1,14.3%
10,Nc1nccc(-c2c(-c3ccc(F)cc3)ncn2CCCN2CCOCC2)n1,4.72%
11,Cc1ccc(C(=O)NC2CC2)cc1-c1ccc2[nH]ncc2c1,0.72%
12,COc1cc2ncn(-c3cc(OCc4ccccc4S(C)(=O)=O)c(C#N)s3)c2cc1OC,53.6%
13,COc1ccc2ncnc(Nc3ccc(OCc4ccccc4)cc3)c2c1,7.26%
14,COC(=O)Nc1nc2cc(Oc3ccc(NC(=O)Nc4cccc(Br)c4)cc3)ccc2[nH]1,66.5%
15,Cc1ccc2c(-c3ccnc(Nc4cccc(C(F)(F)F)c4)n3)c(-c3ccccc3)nn2n1,3.3%
16,COc1cc2ncnc(Nc3ccc(C)c(O)c3)c2cc1OC,11.3%
